# Assay results taken from PubChem BioAssay (EPA / NIEHS).
# Results filed as inconclusive are left out. Calls of active or inactive are those of the source. Rule for the calls, unless noted: active = hit-call score of the fitted dose curve at least 0.9, where 1 is the maximum; inactive = score below 0.9.
# Experiments:
# [1] = BSK_BT_PBMCCytotoxicity: PBMC Cytotoxicity Assessment in the BioMAP Diversity Plus: BT Assay (AID 2284225); settings: primary human B cells with PBMC;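 note: PBMC viability measured by Alamar Blue dye reduction fluorescence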
# Outline: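 Viability by Alamar Blue reduction (6 h, ex/em 546/580 nm) after 90 h culture of SEB/TSST-1-activated PBMC (20 ng/mL each) given compound 1 h before activation. DMSO served as baseline for curve fitting.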
# [2] = read-out: Secreted IgG (sIgG), gene 3500; assay: BSK_BT_sIgG: BioMAP Diversity Plus: BT Assay for Secreted IgG (sIgG) Biomarker Activity (AID 2284226); settings: primary human B cells with PBMC
# Outline: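 ELISA quantitation of secreted IgG from human B cells co-cultured with PBMC, sampled 24 h post-dosing. Values fitted relative to DMSO vehicle as baseline, positive fitting direction.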
# [3] = BSK_BT_Bcell_Proliferation: Viability Assessment in the BioMAP Diversity Plus: BT Assay for B cell Proliferation (AID 2284227); settings: primary human B cells with PBMC
# Outline: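 SRB-based protein staining (0.1% SRB after 10% TCA fixation, 560 nm) quantifies proliferation in human B cells co-cultured with PBMC, 72 h post-dosing, with signal gain scored relative to DMSO negative control.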
# [4] = read-out: Interleukin 6 (IL6), IL6 (gene 3569); assay: BSK_BT_xIL6: BioMAP Diversity Plus: BT Assay for Interleukin 6 (IL6) Biomarker Activity (AID 2284228); settings: primary human B cells with PBMC
# Outline: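 IL-6 secretion measured (Luminex xMAP) in human primary B cell + PBMC co-culture at 24 h of chemical exposure; DMSO served as negative control and activity baseline, with curves fitted for increase.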
# [5] = read-out: Interleukin 17A (IL17A), IL17A (gene 3605); assay: BSK_BT_xIL17A: BioMAP Diversity Plus: BT Assay for Interleukin 17A (IL17A) Biomarker Activity (AID 2284229); settings: primary human B cells with PBMC
# Outline: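 Human primary B cells plus PBMC, treated 24 h with chemicals; supernatant IL-17A quantified on Luminex xMAP beads. Gain of signal over DMSO control scored as activity.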
# [6] = CCTE_Mundy_HCI_hN2_NOG_NeuriteLength: CCTE's Neurite Outgrowth Assay in human hN2 cells for Neurite Length, Mundy Lab (AID 2284220; active = hit-call score of the fitted dose curve at least 0.9, where 1 is the maximum)
# Outline: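 Using βIII-tubulin immunofluorescence and Hoechst nuclear counterstain, this component quantifies neurite length in hNP1-derived neurons.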
# [7] = CCTE_Mundy_HCI_hN2_NOG_NeuronCount: CCTE's Neurite Outgrowth Assay in human hN2 cells for Neuron Count, Mundy Lab (AID 2284221; active = hit-call score of the fitted dose curve at least 0.9, where 1 is the maximum)
# Outline: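 Read-out is the number of betaIII-tubulin-positive neurons imaged by automated high-content analysis, with DMSO as negative control.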
# [8] = CCTE_Mundy_HCI_Cortical_Synap_Neur_Matur_NeuriteCount: CCTE's Synaptogenesis and Neurite Maturation Assay in rat cortical cells for Neurite Count, Mundy Lab (AID 2284222);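 note: exposure from day 7 to day 12 in vitro with readout at day 12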
# Outline: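 Chemical exposure runs DIV 7–12 in rat cortical cultures, glia suppressed by AraC at DIV 5; measurement is at DIV 12. Imaging-derived neurite counts are fitted against DMSO baseline.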
# [9] = CCTE_Mundy_HCI_Cortical_Synap_Neur_Matur_CellBodySpotCount: CCTE's Synaptogenesis and Neurite Maturation Assay in rat cortical cells for Cell Body Spot Count, Mundy Lab (AID 2284223)
# Outline: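 Chemicals were applied to AraC-treated rat primary cortical cells at DIV 7 and measured at DIV 12. Fixed cells were labelled for MAP2, synaptophysin and nuclei, and high-content imaging gave cell body synaptophysin spot counts per neuron relative to DMSO.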
# [10] = CCTE_Mundy_HCI_hNP1_Pro_ResponderAvgInten: CCTE's Proliferation Assay in human neuroprogenitor cells, Mundy Lab (AID 2284224; active = hit-call score of the fitted dose curve at least 0.9, where 1 is the maximum;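 note: human neural progenitor cells hNP1 derived from WA09 embryonic stem cells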)
# Outline: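 Human neuroprogenitors (hNP1, WA09 lineage) receive test chemical after 40 to 44 hours of attachment. A four-hour BrdU pulse begins twenty hours later, followed by fixation and high content imaging; signal is referenced to DMSO controls.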
smiles,measurement,setting,value
COP(=S)(OC)Oc1ccc(Sc2ccc(OP(=S)(OC)OC)cc2)cc1,outcome,[1],inactive
same,AC50,[2],28.9 µM (active)
same,outcome,[3],inactive
same,outcome,[4],inactive
same,outcome,[5],inactive
CC(C)c1ccc(CO)cc1,outcome,[1],inactive
same,outcome,[2],inactive
same,outcome,[3],inactive
same,outcome,[4],inactive
same,outcome,[5],inactive
CCCCC(CC)CO[N+](=O)[O-] (stereo not given),outcome,[1],inactive
same,outcome,[2],inactive
same,outcome,[3],inactive
same,outcome,[4],inactive
same,outcome,[5],inactive
COP(=O)(OC)O/C(=C\Cl)c1cc(Cl)c(Cl)cc1Cl,AC50,[6],5.52 µM (active)
same,AC50,[7],7.22 µM (active)
same,outcome,[8],inactive
same,outcome,[9],inactive
same,AC50,[10],67 µM (active)
Nc1ccc(-c2ccc(N)c(Cl)c2)cc1Cl,outcome,[1],inactive
same,AC50,[2],6.09 µM (active)
same,AC50,[3],20 µM (active)
same,outcome,[4],inactive
same,AC50,[5],12.8 µM (active)
Nc1ncc([N+](=O)[O-])s1,outcome,[1],inactive
same,outcome,[2],inactive
same,outcome,[3],inactive
same,outcome,[4],inactive
same,outcome,[5],inactive
Nc1cccc2ccccc12,outcome,[1],inactive
same,outcome,[2],inactive
same,AC50,[3],20 µM (active)
same,outcome,[4],inactive
same,outcome,[5],inactive
O=C(O)C(F)(F)C(F)(F)C(F)(F)C(F)(F)C(F)(F)C(F)(F)C(F)(F)C(F)(F)C(F)(F)C(F)(F)F,outcome,[1],inactive
same,outcome,[2],inactive
same,outcome,[3],inactive
same,outcome,[4],inactive
same,outcome,[5],inactive
C(=NC1CCCCC1)=NC1CCCCC1,AC50,[1],8.8 µM (active)
same,AC50,[2],1.82 µM (active)
same,AC50,[3],5.75 µM (active)
same,AC50,[4],9.07 µM (active)
same,AC50,[5],6.39 µM (active)
